Our source for the composite z-score and z-score values is PubChem BioAssay.

The structures appear in SMILES notation. Calls of active or inactive are those of the source.

Experiment [1] in a line: binders of probe aFSTL3 on microarray, primary screen, stem cell growth factor project, biochemical, small-molecule microarray, fluorescence 635/667 (AID 1064).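 Note: measures binding of the biotinylated anti-FSTL3 antibody to printed compounds.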 As to conditions: higher = more signal.
A short description of experiment [2]: binders from COS7 lysate, DM2A8 probe, primary screen, torsin A project, cell lysate, small-molecule microarray, fluorescence 635/667 (AID 1065). The following applies: higher = more signal, COS7 lysate expressing mutant human TOR1A.
A short description of experiment [3]: binders of probe aFGF2 on microarray, primary screen, stem cell growth factor project, biochemical, small-molecule microarray, fluorescence 635/667 (AID 1067).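 Note: measures binding of biotinylated aFGF2 protein to printed compounds on slides; z-score merges feature fluorescence and signal-to-noise across triplicate slides.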 As to conditions: higher = more signal.
A short description of experiment [4]: binders of probe aFGF10 on microarray, primary screen, stem cell growth factor project, biochemical, small-molecule microarray, fluorescence 635/667 (AID 1071).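 Note: score merges 667 nm spot intensity and signal to noise from triplicate slides.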 As to conditions: higher = more signal.
Experiment [5] addresses Neurogenic locus notch homolog protein 2 (Homo sapiens) (UniProt Q04721). As to the kind of experiment: Notch2 binders on small-molecule microarrays, primary screen, biochemical, small-molecule microarray, 635 nm fluorescence, stem cell growth factors (AID 1073). As to conditions: Notch2 binding, higher = more signal.
In experiment [6] the target is Pro-neuregulin-1, membrane-bound isoform (Homo sapiens) (UniProt Q02297). Put plainly: NRG1 binders on small-molecule microarrays, primary screen, psychiatric disease protein project, biochemical, small-molecule microarray, fluorescence 635/667 (AID 1075).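 Note: score combines 667 nm spot fluorescence with signal to noise.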 As to conditions: NRG1 binding, 635 nm fluorescence, higher = more signal.
Experiment [7] has as its system Neuregulin-1 EGF-like domain. As to the kind of experiment: binders of neuregulin-1 EGF-like domain, primary screen, biochemical, small-molecule microarray, 635 nm fluorescence (AID 1081).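 Note: binding of the protein to compounds printed on small-molecule microarray slides.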 As to conditions: small-molecule microarray binding, higher = more signal.
A short description of experiment [8]: FRG1 promoter luciferase signal modulators, primary screen, FRG1 inhibition for FSHD, cell-based, C2C12 myotubes, firefly/Renilla luciferase, luminescence (AID 1084). As to conditions: higher = more signal, called active from +8 up or from −8 down.
Experiment [9] is described as follows: binders of probe aFST on microarray, primary screen, stem cell growth factor project, biochemical, small-molecule microarray, fluorescence 635/667 (AID 1086).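 Note: score merges 667 nm fluorescence with signal-to-noise of each printed compound spot.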 As to conditions: higher = more signal.
Experiment [10] is described as follows: binders of probe aHhip on microarray, primary screen, stem cell growth factor project, biochemical, small-molecule microarray, fluorescence 635/667 (AID 1087).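 Note: score merges spot fluorescence at 667nm with spot signal to noise ratio.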 The following applies: higher = more signal.
For experiment [11], the system named is PRMT1 (protein arginine N-methyltransferase 1). As to the kind of experiment: PRMT1 binders on small-molecule microarrays, primary screen, biochemical, small-molecule microarray, 635 nm fluorescence (AID 1088).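 Note: binding of Prmt1 protein to compounds spotted on small-molecule microarray slides.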 The following applies: small-molecule microarray binding, higher = more signal.
The nature of experiment [12]: yeast growth modulation, basal conditions, primary screen, YJM789 clinical isolate, OD600, 24 h (AID 1089).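 Note: growth of clinical yeast isolate S. cerevisiae YJM 789 seeded 1000 cells per well; test concentration not given here.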 The following applies: S. cerevisiae YJM789 growth, higher = more signal, called active from +8 up or from −8 down.
Experiment [13] is described as follows: fission yeast growth modulation, primary screen, strain 972, OD600, 24 h, no modulator (AID 1090).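 Note: basal condition with compound alone and no growth modifier present; test concentration not given here.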 As to conditions: S. pombe 972 growth, higher = more signal, called active from +8 up or from −8 down.
A short description of experiment [14]: S. cerevisiae growth modulation with rapamycin, primary screen, strain BY4716, OD600, 96 h (AID 1091). Note: test concentration not given here. The following applies: higher = more signal, called active from +8 up or from −8 down.
The target in experiment [15] is Torsin-1A-interacting protein 2 (Homo sapiens) (UniProt Q8NFQ8). Put plainly: LULL1 binders on small-molecule microarray, primary screen, cell lysate, human LULL1 lysate, 635/667 nm fluorescence (AID 1092).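 Note: probe is lysate of COS7 cells overexpressing human LULL1; score merges per-feature 667 nm fluorescence with signal-to-noise.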 The following applies: hLULL1 lysate binding, 635 nm fluorescence, higher = more signal.
The nature of experiment [16]: E. coli growth modulation, two-sided OD650, primary screen, E. coli filamentation project, strain DRC41, 24 h (AID 1093).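 Note: MC1000 strain lacking acrAB efflux and sulA so SOS filamentation is blocked; test concentration not given here.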 The following applies: OD650, 24 h, higher = more signal, called active from +8 up or from −8 down.
Experiment [17] is described as follows: small-molecule microarray binders of probe aLefty2, primary screen, biochemical, biotinylated probe, 635/667 nm fluorescence (AID 1094).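 Note: score merges spot fluorescence near 667 nm with spot signal-to-noise ratio.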 The following applies: higher = more signal.
The test system of experiment [18] is Noggin (protein binding on small-molecule microarray). Put plainly: Noggin binders on small-molecule microarray, primary screen, biochemical, 635/667 nm fluorescence (AID 1095).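 Note: score merges 667 nm feature fluorescence with signal to noise over triplicate slides.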 The following applies: 635 nm fluorescence, higher = more signal.
Experiment [19] has as its target Neurogenic locus notch homolog protein 3 (Homo sapiens) (UniProt Q9UM47). Put plainly: NOTCH3 binders on small-molecule microarray, primary screen, biochemical, 635/667 nm fluorescence (AID 1096). The following applies: NOTCH3 binding, 635 nm fluorescence, higher = more signal.
Experiment [20] is described as follows: small-molecule microarray binders of probe aEGFR, primary screen, biochemical, biotinylated probe, 635/667 nm fluorescence (AID 1097).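 Note: probe is a biotinylated anti-EGFR antibody binding compounds printed on slides; score combines fluorescence near 667 nm and signal to noise of each spot.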 As to conditions: higher = more signal.

Neurogenic locus notch homolog protein 3 (Homo sapiens), sequence (Q9UM47 whole entry, looked up): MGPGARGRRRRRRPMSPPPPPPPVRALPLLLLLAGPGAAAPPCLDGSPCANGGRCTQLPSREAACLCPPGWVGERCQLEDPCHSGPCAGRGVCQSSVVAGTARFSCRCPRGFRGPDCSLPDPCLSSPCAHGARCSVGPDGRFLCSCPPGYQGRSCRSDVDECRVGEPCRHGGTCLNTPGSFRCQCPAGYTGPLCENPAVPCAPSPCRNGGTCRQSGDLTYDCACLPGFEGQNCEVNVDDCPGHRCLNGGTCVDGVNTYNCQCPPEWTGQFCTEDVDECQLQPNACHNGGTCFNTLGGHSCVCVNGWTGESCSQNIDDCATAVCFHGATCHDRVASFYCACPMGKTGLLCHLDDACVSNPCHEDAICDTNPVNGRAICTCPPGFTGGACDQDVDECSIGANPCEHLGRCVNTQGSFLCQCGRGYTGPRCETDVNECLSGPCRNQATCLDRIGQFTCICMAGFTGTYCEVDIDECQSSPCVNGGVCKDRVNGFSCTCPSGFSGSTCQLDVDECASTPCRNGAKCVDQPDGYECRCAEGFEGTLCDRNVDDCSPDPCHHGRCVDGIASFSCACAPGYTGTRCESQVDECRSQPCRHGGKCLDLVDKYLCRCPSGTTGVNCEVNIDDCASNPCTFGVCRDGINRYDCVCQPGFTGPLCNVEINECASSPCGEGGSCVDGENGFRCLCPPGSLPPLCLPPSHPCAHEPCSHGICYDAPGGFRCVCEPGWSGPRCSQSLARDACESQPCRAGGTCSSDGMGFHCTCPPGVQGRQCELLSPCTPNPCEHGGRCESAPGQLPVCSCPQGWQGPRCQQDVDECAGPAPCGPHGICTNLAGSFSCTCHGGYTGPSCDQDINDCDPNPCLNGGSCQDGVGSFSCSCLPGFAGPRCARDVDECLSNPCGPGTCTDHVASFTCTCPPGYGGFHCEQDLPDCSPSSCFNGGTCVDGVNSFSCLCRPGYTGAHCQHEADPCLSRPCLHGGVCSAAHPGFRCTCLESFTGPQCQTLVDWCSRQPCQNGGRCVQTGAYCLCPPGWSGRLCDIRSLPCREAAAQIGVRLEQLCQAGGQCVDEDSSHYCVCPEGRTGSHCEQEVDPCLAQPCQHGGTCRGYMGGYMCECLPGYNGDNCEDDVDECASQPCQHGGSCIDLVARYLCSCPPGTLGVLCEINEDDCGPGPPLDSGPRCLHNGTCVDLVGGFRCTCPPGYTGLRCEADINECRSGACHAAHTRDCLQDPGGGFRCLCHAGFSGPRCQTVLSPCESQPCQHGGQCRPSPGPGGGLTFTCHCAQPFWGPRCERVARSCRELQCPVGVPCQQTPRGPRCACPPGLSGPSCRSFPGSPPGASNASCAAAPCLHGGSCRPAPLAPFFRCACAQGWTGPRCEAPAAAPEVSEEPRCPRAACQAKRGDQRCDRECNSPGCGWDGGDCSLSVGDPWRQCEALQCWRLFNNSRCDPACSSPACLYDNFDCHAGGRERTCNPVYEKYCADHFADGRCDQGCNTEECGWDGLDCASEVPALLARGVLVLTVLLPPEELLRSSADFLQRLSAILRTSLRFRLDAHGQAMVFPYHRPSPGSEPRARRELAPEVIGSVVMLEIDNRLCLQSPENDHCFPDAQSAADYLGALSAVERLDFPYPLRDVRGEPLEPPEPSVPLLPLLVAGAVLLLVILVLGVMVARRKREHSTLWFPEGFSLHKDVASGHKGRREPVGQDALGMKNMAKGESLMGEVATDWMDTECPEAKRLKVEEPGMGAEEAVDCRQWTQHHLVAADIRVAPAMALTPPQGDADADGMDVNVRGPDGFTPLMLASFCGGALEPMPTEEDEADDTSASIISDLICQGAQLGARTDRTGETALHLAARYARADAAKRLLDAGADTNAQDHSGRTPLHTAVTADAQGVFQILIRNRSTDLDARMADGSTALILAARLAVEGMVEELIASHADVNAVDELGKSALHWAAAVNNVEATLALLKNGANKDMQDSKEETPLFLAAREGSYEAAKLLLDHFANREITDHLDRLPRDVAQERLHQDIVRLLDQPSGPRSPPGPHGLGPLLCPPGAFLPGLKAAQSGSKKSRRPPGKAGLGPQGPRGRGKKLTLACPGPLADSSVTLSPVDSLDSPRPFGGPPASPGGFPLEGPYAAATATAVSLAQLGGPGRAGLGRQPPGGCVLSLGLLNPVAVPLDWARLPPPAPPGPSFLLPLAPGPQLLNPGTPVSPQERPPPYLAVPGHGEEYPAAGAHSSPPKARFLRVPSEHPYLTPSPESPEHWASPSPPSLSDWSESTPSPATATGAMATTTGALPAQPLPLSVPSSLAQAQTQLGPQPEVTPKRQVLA
Neurogenic locus notch homolog protein 2 (Homo sapiens), sequence (Q04721 whole entry, looked up, canonical isoform): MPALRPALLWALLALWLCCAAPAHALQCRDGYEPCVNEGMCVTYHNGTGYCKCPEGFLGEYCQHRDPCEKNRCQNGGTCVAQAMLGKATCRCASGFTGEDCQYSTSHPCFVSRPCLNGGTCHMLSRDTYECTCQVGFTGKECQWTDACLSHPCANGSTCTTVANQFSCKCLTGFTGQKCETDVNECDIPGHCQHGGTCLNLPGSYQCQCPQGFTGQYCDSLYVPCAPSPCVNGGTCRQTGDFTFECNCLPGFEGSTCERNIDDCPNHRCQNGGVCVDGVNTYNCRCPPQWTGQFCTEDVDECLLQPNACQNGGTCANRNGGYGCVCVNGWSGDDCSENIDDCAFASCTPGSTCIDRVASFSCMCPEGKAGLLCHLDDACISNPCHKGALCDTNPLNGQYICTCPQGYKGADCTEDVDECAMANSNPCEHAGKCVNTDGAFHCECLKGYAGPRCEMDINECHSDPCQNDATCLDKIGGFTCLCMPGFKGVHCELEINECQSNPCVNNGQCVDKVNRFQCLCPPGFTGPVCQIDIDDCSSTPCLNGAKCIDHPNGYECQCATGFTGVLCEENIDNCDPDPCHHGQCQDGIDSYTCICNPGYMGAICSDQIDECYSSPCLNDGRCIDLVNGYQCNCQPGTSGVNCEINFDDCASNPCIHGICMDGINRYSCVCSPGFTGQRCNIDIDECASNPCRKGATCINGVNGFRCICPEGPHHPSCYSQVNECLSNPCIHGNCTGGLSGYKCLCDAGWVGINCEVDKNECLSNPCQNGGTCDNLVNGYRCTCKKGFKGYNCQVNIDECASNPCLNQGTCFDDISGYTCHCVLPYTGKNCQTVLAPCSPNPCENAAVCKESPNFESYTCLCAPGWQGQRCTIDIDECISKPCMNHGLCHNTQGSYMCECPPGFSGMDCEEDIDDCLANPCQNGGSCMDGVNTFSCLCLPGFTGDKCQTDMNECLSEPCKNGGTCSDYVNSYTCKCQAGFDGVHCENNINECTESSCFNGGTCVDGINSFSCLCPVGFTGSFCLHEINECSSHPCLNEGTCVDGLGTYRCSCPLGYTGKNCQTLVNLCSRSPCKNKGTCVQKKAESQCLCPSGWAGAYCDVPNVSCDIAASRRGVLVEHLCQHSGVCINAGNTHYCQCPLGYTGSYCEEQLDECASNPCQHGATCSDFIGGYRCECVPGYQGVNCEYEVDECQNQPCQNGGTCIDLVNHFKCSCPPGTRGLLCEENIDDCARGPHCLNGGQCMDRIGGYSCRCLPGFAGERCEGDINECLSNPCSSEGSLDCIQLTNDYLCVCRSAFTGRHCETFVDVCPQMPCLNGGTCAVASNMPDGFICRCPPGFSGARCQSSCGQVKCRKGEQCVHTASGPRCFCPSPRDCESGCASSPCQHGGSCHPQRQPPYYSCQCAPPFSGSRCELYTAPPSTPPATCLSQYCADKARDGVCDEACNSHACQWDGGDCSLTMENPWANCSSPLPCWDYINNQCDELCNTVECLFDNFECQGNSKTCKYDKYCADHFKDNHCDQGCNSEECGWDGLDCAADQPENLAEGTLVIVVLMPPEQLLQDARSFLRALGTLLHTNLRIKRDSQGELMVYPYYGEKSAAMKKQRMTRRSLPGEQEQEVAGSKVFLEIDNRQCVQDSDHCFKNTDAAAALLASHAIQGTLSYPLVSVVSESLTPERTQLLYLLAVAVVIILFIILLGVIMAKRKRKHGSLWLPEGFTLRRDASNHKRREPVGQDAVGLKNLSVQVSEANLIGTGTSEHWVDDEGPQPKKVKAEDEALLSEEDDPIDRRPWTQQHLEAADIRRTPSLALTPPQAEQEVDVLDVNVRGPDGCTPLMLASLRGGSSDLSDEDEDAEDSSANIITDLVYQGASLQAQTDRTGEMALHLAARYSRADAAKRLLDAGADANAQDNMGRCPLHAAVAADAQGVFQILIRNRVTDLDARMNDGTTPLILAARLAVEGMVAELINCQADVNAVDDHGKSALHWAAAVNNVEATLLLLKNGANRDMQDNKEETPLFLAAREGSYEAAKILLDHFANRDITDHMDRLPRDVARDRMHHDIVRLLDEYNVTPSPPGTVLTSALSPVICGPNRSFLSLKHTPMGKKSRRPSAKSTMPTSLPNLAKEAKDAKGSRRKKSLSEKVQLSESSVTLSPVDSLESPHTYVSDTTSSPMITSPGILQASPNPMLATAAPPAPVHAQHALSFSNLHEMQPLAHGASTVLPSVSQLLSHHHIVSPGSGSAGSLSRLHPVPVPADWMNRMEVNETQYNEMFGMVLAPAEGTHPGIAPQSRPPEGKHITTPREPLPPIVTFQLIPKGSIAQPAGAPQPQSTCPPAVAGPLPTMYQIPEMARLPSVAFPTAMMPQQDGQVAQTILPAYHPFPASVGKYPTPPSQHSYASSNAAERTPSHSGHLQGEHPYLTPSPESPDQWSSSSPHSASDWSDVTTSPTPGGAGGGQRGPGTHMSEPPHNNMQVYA

`CCC(CC)C(O)C1C=CC2C(=O)N(c3ccccc3)C(=O)C2N1Nc1ccccc1F` (stereo not given): the composite z-score in experiment [1] was -0.226; in experiment [2] it was 1.01; in [3] it was -0.0222; in [4] it was 0.715; in [5], 1.48; in experiment [6] it was 1.29. For the same molecule, the composite z-score in experiment [7] is 1.38; in experiment [9], 1; in experiment [10], 0.0373; in experiment [11], 0.203; in experiment [15] it was 3.23; in [17], 0.172. Also, the figures for the composite z-score in [18], in [19] and in [20] were -0.19, 0.78 and -0.04, respectively. Also, the z-score in [8] was -0.556 (inactive); in experiment [12], 0.175 (inactive); in experiment [13] it was 0.44 (inactive); in [14], -0.0875 (inactive); in experiment [16] it was -0.636 (inactive).

On to `COC(=O)[C@@]1(Cc2ccccc2)[C@H]2c3cc(C(=O)N(C)C)n(CCSC(=N)N)c3C[C@H]2CN1C(=O)c1ccccc1`, for which the composite z-score in [1] is -0.0908; in experiment [2], -0.512; in experiment [3], 0.243; in experiment [4] it was -0.248; in [5], -0.175; in experiment [6] it was 1.28. The composite z-score in experiment [7] was 1.04; in [9], 0.319; in experiment [10] it was 0.0401; in experiment [11], 0.265; in experiment [15], 2.05; in [17], 0.169. Moreover, the figures for the composite z-score in experiment [18], in experiment [19] and in experiment [20] were -0.699, -0.0995 and -0.112, respectively. Also, the z-score in experiment [8] is 0.453 (inactive); in [12] it was 0.485 (inactive); in [13], 1.12 (inactive); in experiment [14], 0.102 (inactive); in experiment [16], -0.0906 (inactive).

In the case of `COc1ccc(C(O)C2C=CC3C(=O)NC(=O)C3N2Nc2ccc(Cl)cc2Cl)c2ccccc12` (stereo not given), the composite z-score in [1] was 0.877; in experiment [2], 0.433; in experiment [3], -0.106; in experiment [4] it was 0.273; in experiment [5], 1.02; in experiment [6], 0.999. Moreover, the composite z-score was 1.04 in experiment [7]; 0.951 in experiment [9]; -0.216 in [10]; 1.01 in experiment [11]; 2.98 in experiment [15]; -0.279 in [17]. Also, the composite z-score in experiment [18] was -0.494; in [19], 1.05; in [20], -0.176. Also, the z-score in [8] is -0.0308 (inactive); in experiment [12], -10.5 (active); in [13] it was -2.63 (inactive); in [14], 0.126 (inactive); in experiment [16], -0.708 (inactive).

With `CCOC(=O)C[C@H]1[C@H](OC(=O)c2ccccc2-c2ccccc2)[C@@H](NC(=O)C2CCCCC2)c2cc(OCCCO)ccc2N1C(=O)c1ccc2ccccc2n1`, the composite z-score in [1] is -0.484; in [2], 0.0817; in experiment [3], -0.0594; in experiment [4], 0.53; in [5], 0.813; in [6], 0.388. The composite z-score in [7] is 0.825; in experiment [9], 0.512; in experiment [10] it was -0.0296; in [11], 1.39; in [15], 1.34; in experiment [17], 0.0569. Moreover, the results for the composite z-score in experiment [18], in experiment [19] and in experiment [20] were 0.431, 0.89 and 0.0754, respectively. The z-score in experiment [8] was 0.396 (inactive); in experiment [12], 0.362 (inactive); in experiment [13] it was 0.233 (inactive); in experiment [14], 0.495 (inactive); in experiment [16] it was -1.06 (inactive).

For `CC(=O)NCCCC[C@@H]1NC(=O)[C@H]2C[C@@H](C(=O)NCCCCCCNC(=O)CS)[C@@H](c3cccc(OCCO)c3)N2C1=O`, the composite z-score in experiment [1] is 0.419; in experiment [2], 0.611; in experiment [3] it was 0.0252; in experiment [4], 0.492; in [5], -0.681; in experiment [6] it was 0.465. For the same molecule, the composite z-score in experiment [7] was 1.42; in [9], -0.0535; in experiment [10] it was -0.0618; in [11], 1.56; in experiment [15], 2.65; in experiment [17] it was -0.0187. Also, the composite z-score in experiment [18] is 0.153; in experiment [19], 0.846; in [20] it was -0.123. For the same molecule, the z-score in experiment [8] was 0.799 (inactive); in experiment [12] it was 0.828 (inactive); in [13], 0.257 (inactive); in [14], 1.28 (inactive); in [16], -0.488 (inactive).

`O=C(NCc1ccc(F)cc1)[C@H]1C[C@H]2C(=O)N3CCC[C@H]3C(=O)N2[C@H]1c1ccc(O)cc1`: the composite z-score was 0.883 in experiment [1]; -0.554 in experiment [2]; -0.195 in [3]; -0.216 in experiment [4]; -0.428 in experiment [5]; 0.192 in [6]. For the same molecule, the composite z-score is 0.49 in experiment [7]; -0.819 in [9]; -0.0772 in experiment [10]; 0.0679 in experiment [11]; -0.296 in [15]; -0.0963 in experiment [17]. For the same molecule, the composite z-score in experiment [18] is -0.139; in [19] it was -0.484; in [20], -0.169. For the same molecule, the z-score in experiment [8] is -0.29 (inactive); in experiment [12] it was -1.04 (inactive); in experiment [13], -1.47 (inactive); in [14] it was 0.164 (inactive); in [16], 2.41 (inactive).

As to `C=C1C(=O)C=C2CN(C(=O)c3ccccc3)[C@@](Cc3ccc(OC)cc3)(C(=O)OC)[C@@H]12`, the composite z-score in experiment [1] was 0.53; in experiment [2], 0.442; in [3] it was 0.369; in [4], 1.01; in experiment [5], 1.72; in experiment [6], 2.09. Besides, the composite z-score in [7] worked out at 1.29; in experiment [9], 0.924; in experiment [10] it was 0.212; in experiment [11] it was 1.54; in experiment [15], 3.85; in [17], 0.68. Moreover, the composite z-score in experiment [18] came out at 0.232; in experiment [19], 1.01; in experiment [20], 0.146. Besides, the z-score was 2.08 (inactive) in [8]; 0.573 (inactive) in experiment [12]; 1.85 (inactive) in [13]; 10.3 (active) in experiment [14]; -0.656 (inactive) in experiment [16].

As to `O=C1C[C@]2(c3ccc([N+](=O)[O-])cc3)C(=O)N(C3CC3)c3cc(CO)ccc3[C@H]2N1C1CCCCC1`, the composite z-score in experiment [1] is -0.351; in experiment [2] it was -0.124; in experiment [3], -0.164; in [4], 0.097; in [5], -0.0343; in experiment [6], -0.123. Further, the composite z-score in experiment [7] is -0.0608; in experiment [9], -0.0927; in [10], -0.236; in experiment [11] it was 0.788; in [15], 1.2; in experiment [17] it was -0.171. The composite z-score is -0.533 in experiment [18], -0.105 in [19] and -0.0656 in experiment [20]. Also, the z-score in [8] was 0.413 (inactive); in experiment [12], 0.0359 (inactive); in experiment [13], 0.389 (inactive); in experiment [14], -1.04 (inactive); in [16] it was 0.221 (inactive).

As for `C=C(/C(=C/C[C@@H](OC(C)=O)c1cccc(OCCO)c1)c1cnc2ccccc2c1)C(C)C`, the composite z-score in experiment [1] is -0.121; in experiment [2], 0.197; in experiment [3], -0.0242; in experiment [4], 0.76; in [5], 0.693; in [6], 0.41. The composite z-score was 1.08 in experiment [7]; 0.0752 in [9]; -0.0645 in experiment [10]; 1.55 in experiment [11]; 0.77 in [15]; -0.207 in [17]. The composite z-score in [18] was 2.09; in experiment [19], 0.801; in experiment [20], -0.139. Besides, the z-score in [8] was 2 (inactive); in experiment [12], 0.0631 (inactive); in experiment [13], -0.396 (inactive); in experiment [14], -0.28 (inactive); in experiment [16] it was 0.974 (inactive).
